Bioassay records as filed in PubChem BioAssay.
ATXN2 expr inh = reduces ATXN2 reporter expression in HEK-293 cells; hit rate 0.72% among 360,000; Potency, µM (highest dose often 57 µM), for the others: top-dose activity change, negative = inhibition, most hits filed as inhibitors; HEK-293 ATXN2-luciferase reporter, luminescence, 24 h; further: on the % scale 0 is the no-effect control and ±100 the full control effect; nearly all actives have a fitted effect of over 55% in size
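ATXN2-luciferase reporter cells (luciferase flanked by upstream and downstream ATXN2 gene portions) were treated 24 h at 37 °C with compounds at up to 57 uM. SteadyGlo luminescence gave expression; GF-AFC fluorescence gave viability.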
TGFb inhibitor = TGF-b pathway inhibition; AID 588855; hit rate 1.2% among 410,000; Potency, µM (top dose mostly 46.1 µM), without a hit: at the highest dose activity, negative = inhibition, usual class: inhibitors; HepG2 CAGA-GFP TGF-b/SMAD3 reporter, GFP fluorescence, 18 h; TGF-beta stimulated, 500 pg/mL final; further: on the % scale 0 is the no-effect control and ±100 the full control effect; nearly all actives have a fitted effect of over 65% in size
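TGF-beta reporter screen: HEPG2 CAGA-GFP, 1% FBS, 500 pg/mL TGF-beta final, 18 h; per-cell GFP summed per well; curves fitted and categorized by class.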
ATXN viability = cell viability loss in ATXN counter-screen. S2 cells (HEK-293 line with an ATXN2-luciferase reporter) viability, CellTiter-Fluor protease fluorescence, 24 h. Potency, µM (series often up to 56.7 µM), hits mostly cytotoxic. hit rate 0.49% among 400,000; further: nearly all actives have a fitted effect of over 40% in size
Gal4-VP16 FLuc = counter-screen for ROR gamma inhibitors: Gal4-VP16 reporter; Drosophila S2 Gal4-VP16 UAS-luciferase, luminescence, 20 h; Potency, µM (highest dose often 53.6 µM), for the others: at the highest dose activity, negative = inhibition, usual class: inhibitors; hit rate 3.5% among 310,000;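 further: Gal4-VP16 expression switched on by copper sulfate through the metallothionein promoter; on the % scale 0 is the no-effect control and ±100 the full control effect; nearly all actives have a fitted effect of over 50% in size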
RORgamma inh = blocks mouse ROR gamma transcriptional activity. Potency, µM (highest dose often 53.6 µM), for the others: top-dose activity change, negative = inhibition, hits mostly inhibitors. P51450. hit rate 5.4% among 310,000. AID 2551. Drosophila S2 Gal4-RORgamma UAS-luciferase reporter, 20 h; further: on the % scale 0 is the no-effect control and ±100 the full control effect; nearly all actives have a fitted effect of over 60% in size
Target sequence (P51450 whole entry, looked up, the tested form may be a part): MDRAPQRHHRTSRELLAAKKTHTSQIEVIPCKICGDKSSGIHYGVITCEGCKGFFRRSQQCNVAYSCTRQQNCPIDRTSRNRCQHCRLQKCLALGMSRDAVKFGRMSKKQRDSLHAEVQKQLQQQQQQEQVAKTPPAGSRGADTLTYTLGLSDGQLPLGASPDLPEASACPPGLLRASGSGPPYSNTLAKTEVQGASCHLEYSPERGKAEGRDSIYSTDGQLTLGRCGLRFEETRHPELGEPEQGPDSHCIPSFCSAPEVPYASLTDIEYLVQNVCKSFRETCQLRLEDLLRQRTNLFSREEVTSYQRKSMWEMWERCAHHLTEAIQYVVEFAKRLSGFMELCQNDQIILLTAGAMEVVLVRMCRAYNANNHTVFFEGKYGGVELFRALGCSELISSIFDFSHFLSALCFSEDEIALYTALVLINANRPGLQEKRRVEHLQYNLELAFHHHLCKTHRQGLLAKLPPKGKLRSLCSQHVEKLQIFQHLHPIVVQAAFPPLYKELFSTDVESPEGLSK
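Read-out: Photinus luciferase luminescence; inhibitors lower reporter signal. Insect Schneider cells with Gal4-ROR gamma fusion under metallothionein promoter, UAS reporter; 700 uM final copper sulfate induction, 20 hr, ambient temperature.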
HepG2 tox = HepG2 cytotoxicity, counter-screen for TGF-b inhibitors; HepG2 CAGA-GFP viability, ATP luminescence, 18 h; Potency, µM (top dose mostly 46.1 µM), without a hit: top-dose activity change, negative = cytotoxicity, hits mostly cytotoxic; hit rate 0.76% among 410,000; AID 588856
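HepG2 CAGA-GFP cells (1000/well, DMEM with 1% FBS) received compound, then TGF-beta at 500 pg/mL final, and were incubated 18 hours at 37 degrees C. Viability was read by CellTiter-Glo luminescence. Media-only wells were set as complete cell-killing and DMSO as no toxicity.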
An asterisk follows results filed as active. Most compounds without a hit are left out; they make up all but 6.3% or so of the library. The call rests on the fitted dose curve; in most records, active means well fitted curve in the direction sought with a large enough effect; inconclusive means small, poorly fitted or top-dose-only effect, or another doubt; inactive means no such curve, though single readings can be large; an effect the other way counts as inactive or inconclusive. Potency means the concentration at half of the fitted maximal effect.

`Cc1cc(Cl)cc2sc(NC(=O)c3ccco3)nc12` gave ATXN2 expr inh 68%, TGFb inhibitor -11%, ATXN viability inactive, Gal4-VP16 FLuc inconclusive, RORgamma inh -6% and HepG2 tox -7%.
For CCCCC[C@H](O)/C=C/C=C\C/C=C\C/C=C\CCCC(=O)O the results were Gal4-VP16 FLuc 8% and RORgamma inh 17%.
For COc1ccccc1Nc1nc(-c2sc(N)nc2C)cs1 the results were TGFb inhibitor 6%, ATXN viability inconclusive, Gal4-VP16 FLuc 12%, RORgamma inh inconclusive and HepG2 tox 12%.
For COc1ccc(C(C)C)cc1S(=O)(=O)Nc1cccnc1 the results were TGFb inhibitor -11%, ATXN viability inactive and HepG2 tox -14%.
`Cc1cc(C)c(OCCNC(=O)c2ccccc2Sc2ccccc2C#N)c(C)c1` gave ATXN2 expr inh -22%, TGFb inhibitor -25%, ATXN viability inactive, Gal4-VP16 FLuc -25%, RORgamma inh inconclusive and HepG2 tox -28%.
For CCOc1ccc(-c2nc(C)c(C(C)=O)n2O)cc1 the results were ATXN2 expr inh 15%, TGFb inhibitor 2%, ATXN viability inactive, Gal4-VP16 FLuc 25µM*, RORgamma inh 18% and HepG2 tox -28%.
For CCNC(=S)NNC(=O)Cn1nc(C)cc1C the results were ATXN2 expr inh 2%, TGFb inhibitor 7%, ATXN viability inactive, Gal4-VP16 FLuc -21%, RORgamma inh 10µM* and HepG2 tox 3%.
CCCCCCCCCCOC(=O)C[N+](C)(C)C/C=C(/C)Cl was read as ATXN2 expr inh -12%, TGFb inhibitor -2%, ATXN viability inactive, Gal4-VP16 FLuc 22µM*, RORgamma inh 14% and HepG2 tox -21%.
`Cn1c(/C=C/c2ccc(Br)cc2)nc2ccccc2c1=O` gave TGFb inhibitor 0%, ATXN viability inactive, Gal4-VP16 FLuc -12%, RORgamma inh 26% and HepG2 tox 1%.
For Cc1ccc(C2=NC3(CCCCC3)NC2=S)cc1 the results were ATXN2 expr inh 12%, TGFb inhibitor 0%, ATXN viability inactive, Gal4-VP16 FLuc 4µM*, RORgamma inh 2µM* and HepG2 tox 13%.
`CCCCCOc1ccc(NC(=O)Cc2csc(C)n2)cc1` gave TGFb inhibitor -24% and HepG2 tox -8%.
Screening COc1ccc(-c2nn3c(-c4cc(C)[nH]n4)nnc3s2)cc1 returned TGFb inhibitor 10% and HepG2 tox 3%.
For CC(C)(C)S(=O)N1Cc2cc(C(=O)NCc3ccc4c(c3)OCO4)nc(-c3cccc(-c4cc5ccccc5o4)c3)c2[C@@H]1CCO (some centres not stated) the results were ATXN2 expr inh 22µM*, TGFb inhibitor inconclusive and HepG2 tox -65%.
CC1(O)CC2CC1C(C(=O)O)C2C(=O)O (configuration not stated) was read as ATXN2 expr inh 9%, TGFb inhibitor 14%, ATXN viability inactive and HepG2 tox 9%.
Screening CCn1c(C)nc2cc(C(=O)N/N=C/c3cccc(OC)c3O)ccc21 returned ATXN2 expr inh 14µM*, TGFb inhibitor 0%, ATXN viability inactive, Gal4-VP16 FLuc 0.71µM*, RORgamma inh 0.32µM* and HepG2 tox -5%.
Screening OC(c1ccc(F)cc1)c1nc(-c2ccc(Cl)cc2)cs1 (configuration not stated) returned ATXN2 expr inh 1%, TGFb inhibitor -26%, ATXN viability inactive and HepG2 tox -43%.
Cc1ccc(CSc2ncnc3onc(C)c23)cc1 was read as ATXN2 expr inh -19%, TGFb inhibitor 7%, ATXN viability inactive, Gal4-VP16 FLuc -5%, RORgamma inh -1% and HepG2 tox 11%.
Screening CCOC(=O)c1c(NC(=S)NC)sc2c1CC(C)(C)SC2 returned ATXN2 expr inh 15%, TGFb inhibitor -1%, ATXN viability inactive, Gal4-VP16 FLuc 0.89µM*, RORgamma inh 0.4µM* and HepG2 tox 10%.
Screening CCC1CN(CC(=O)NC(C)CO)Cc2cc(OC)ccc2O1 (configuration not stated) returned ATXN viability inactive.
Screening COc1ccc(O)c(CN2CCOc3c(cc(-c4cccc(OC)n4)cc3OC)C2)c1 returned ATXN viability inactive.
For CC(=O)N1CCC[C@H]1C(=O)NCC1Cc2cc(-c3cccc(OC(F)(F)F)c3)ccc2O1 (some centres not stated) the results were ATXN viability inactive.
For Cc1cc(C)cc(NS(=O)(=O)c2ccc(NC(=S)NC(=O)c3cccs3)cc2)c1 the results were ATXN2 expr inh inconclusive, TGFb inhibitor inconclusive, ATXN viability inactive, Gal4-VP16 FLuc 1µM*, RORgamma inh 0.79µM* and HepG2 tox -18%.
For O=C(CSCc1ccc(Br)cc1)Nc1ccccc1C(=O)N1CCOCC1 the results were ATXN2 expr inh -2%, TGFb inhibitor -17%, ATXN viability inactive and HepG2 tox 15%.
For O=C(Nc1nc2ccccc2[nH]1)c1ccccc1[N+](=O)[O-] the results were ATXN2 expr inh 29%, TGFb inhibitor 0%, ATXN viability inactive, Gal4-VP16 FLuc 22µM*, RORgamma inh 8.9µM* and HepG2 tox 9%.
Screening Cc1ccc(C(C)(C)C)cc1S(=O)(=O)Nc1cccc(C(=O)N2CCN(c3ccccn3)CC2)c1 returned ATXN2 expr inh 8%, TGFb inhibitor 28µM*, ATXN viability inactive and HepG2 tox -31%.
O=C(Cn1c(=O)n(-c2ccc(F)c(Cl)c2)c(=O)c2sc3ccccc3c21)NC1CCCCC1 was read as ATXN2 expr inh 7%, TGFb inhibitor 15%, ATXN viability inconclusive and HepG2 tox 5%.
O=C(CCN1CCc2ccccc21)c1ccc2c(c1)OCCO2 was read as ATXN2 expr inh -30%, TGFb inhibitor 0%, ATXN viability inconclusive, Gal4-VP16 FLuc 11µM*, RORgamma inh -19% and HepG2 tox -45%.
`Cc1ccc(C(=O)N/N=C/c2nc3ccccc3n2C)cc1` gave ATXN2 expr inh inconclusive, TGFb inhibitor -7%, ATXN viability inconclusive, Gal4-VP16 FLuc -11%, RORgamma inh 11µM* and HepG2 tox -15%.
COc1ccc(O)c(CN2CCC3(CCC(CNC(=O)c4ccco4)O3)CC2)c1 (configuration not stated) was read as ATXN viability inactive.
